Where “and” joins values, the source holds several entries; their conditions need not be identical. Equal entries are not always repeated. Records with an inconclusive call do not appear. A structure can be active in one record and inactive in another. Calls of active or inactive are those of the source. The call rests on the fitted dose curve; in most records, active means well fitted inhibition curve with a large enough effect; inconclusive means small, poorly fitted or top-dose-only effect; inactive means flat fitted curve, though single readings scatter.
How the values were obtained:
CRL-7250 = normal cell line; experiment: Cytotoxic Profiling of Annotated Libraries Using Quantitative High-Throughput Screening (AID 1296008); conditions: Five cell lines viability, CellTiter-Glo ATP luminescence, 48-72 h; max response: hits give low values; on max response: on the % scale 0 is the no-effect control and ±100 the full control effect
Summary of the method: (§1)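 Cytotoxicity was measured as CellTiter-Glo ATP luminescence, read after 10 min at room temperature. Compound treatment of the cells lasted 48 or 72 hr at 37 degrees Celsius in a qHTS format.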

HEK293 = experiment: as above; conditions: Five cell lines viability, CellTiter-Glo ATP luminescence, 48-72 h; max response: hits give low values
Summary of the method: as §1

HaCat [1] = experiment: as above; conditions: Five cell lines viability, CellTiter-Glo ATP luminescence, 48-72 h; max response: hits give low values
Summary of the method: as §1

NIH3T3 = experiment: as above; conditions: Five cell lines viability, CellTiter-Glo ATP luminescence, 48-72 h; max response: hits give low values
Summary of the method: as §1

HACAT [2] = experiment: qHTS assay to identify novel small-molecules to repurpose for Merkel cell carcinoma treatment (AID 1296009); conditions: MCC and control cell lines, CellTiter-Glo viability, 72 h; at 44.8 µM (top of the series) unless noted
Summary of the method: (§2)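 After compound transfer in DMSO, plates were kept 72 hr at 37 degree celsius. Luminescent ATP signal from CellTiter-Glo served as viability measure, normalized against DMSO and no-cell controls.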

MCC-13 = experiment: as above; conditions: MCC and control cell lines, CellTiter-Glo viability, 72 h; series mostly up to 46 µM
Summary of the method: as §2

MCC-26 = experiment: as above; conditions: MCC and control cell lines, CellTiter-Glo viability, 72 h; series mostly up to 46 µM
Summary of the method: as §2

KB-3-1 = experiment: Cytotoxic Profiling of Annotated Libraries Using Quantitative High-Throughput Screening (AID 1296008); conditions: Five cell lines viability, CellTiter-Glo ATP luminescence, 48-72 h; max response: hits give low values; on max response: on the % scale 0 is the no-effect control and ±100 the full control effect
Summary of the method: as §1

W2 = experiment: qHTS profiling for inhibitors of Plasmodium falciparum proliferation (AID 504749); conditions: P. falciparum in erythrocytes, SYBR Green DNA, 72 h; series mostly up to 28.7 µM
Summary of the method: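 Three-day growth assay of blood-stage parasites in erythrocytes (0.3% parasitemia, 2.5% hematocrit) at 37 C, 5% CO2, quantified by SYBR Green DNA staining after overnight detergent lysis.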

HEK293T = experiment: qHTS assay to identify novel small-molecules to repurpose for Merkel cell carcinoma treatment (AID 1296009); conditions: MCC and control cell lines, CellTiter-Glo viability, 72 h; at 44.8 µM (top of the series) unless noted
Summary of the method: as §2
Further: nearly all actives have a fitted effect of over 60% in size.
Potency means the concentration at half of the fitted maximal effect.

CCOC(=O)C(C)Oc1cccc2c(=O)n(CC(=O)Nc3ccc4c(c3)OCCO4)ccc12 (centres undefined)
inactive: max response (CRL-7250) 3.46% | max response (HEK293) -23.2% | outcome (HaCat [1]) | max response (NIH3T3) 0.733% | outcome (HACAT [2]) | Potency (MCC-13) | Potency (MCC-26)

O=C(c1ccccc1)c1ccc2n1CCC2C(=O)O (centres undefined)
inactive: max response (CRL-7250) -6.97% and 1.24% | max response (HEK293) 1.29% and -15.1% | outcome (HaCat [1]) | max response (KB-3-1) 1.88% and -12.7% and 3.64% | max response (NIH3T3) -2.4% and -6.59% | outcome (HACAT [2]) | Potency (MCC-13) | Potency (MCC-26)

Nc1ccc(S(N)(=O)=O)cc1
inactive: Potency (W2) | max response (CRL-7250) -3.82% and 0.627% | max response (HEK293) 0.928% and -22.2% | outcome (HaCat [1]) | max response (NIH3T3) -7.64% | outcome (NIH3T3) | outcome (HACAT [2]) | Potency (MCC-13) | Potency (MCC-26)

N=C(N)c1ccc2cc(OC(=O)c3ccc(N=C(N)N)cc3)ccc2c1
inactive: max response (CRL-7250) -0.158% and -1.28% | max response (HEK293) -23.8% and 0.182% | max response (HaCat [1]) -5.52% and -24.6% | max response (KB-3-1) 12.9% | max response (NIH3T3) -7.31% and -12.8% | Potency (MCC-13) | Potency (MCC-26)
active: Potency (W2) 6.75 µM

C[C@@H](c1ncncc1F)[C@](O)(Cn1cncn1)c1ccc(F)cc1F
inactive: max response (CRL-7250) -18.6% | max response (HEK293) -20.1% | outcome (HaCat [1]) | max response (KB-3-1) -4.61% | max response (NIH3T3) -4.26% | outcome (HACAT [2]) | Potency (MCC-13) | Potency (MCC-26)

Nc1cccc2c1CN(C1CCC(=O)NC1=O)C2=O (centres undefined)
inactive: Potency (W2) | max response (CRL-7250) -16.9% and -19.4% | max response (HEK293) 2.44% and -8.05% | max response (HaCat [1]) -19.3% and -22.9% | max response (KB-3-1) 2.15% and 5.39% | max response (NIH3T3) 1.1% and -1.07% | Potency (MCC-13) | Potency (MCC-26)

CC1(C)C(=O)N(CCN2CCC(C(=O)c3ccc(F)cc3)CC2)c2ccccc21
inactive: max response (CRL-7250) 0.499% | outcome (HEK293) | max response (HaCat [1]) -16.9% | max response (KB-3-1) 2.39% | max response (NIH3T3) -5.82% | outcome (HEK293T) | Potency (MCC-13)

O=C(CS(=O)Cc1ccco1)NCC=CCOc1cc(CN2CCCCC2)ccn1 (centres undefined)
inactive: Potency (W2) | outcome (CRL-7250) | max response (HEK293) -11.3% | max response (HaCat [1]) 0.787% | max response (KB-3-1) 2.68% | outcome (NIH3T3) | Potency (MCC-13) | Potency (MCC-26)

CCOc1cc(CC(=O)N[C@@H](CC(C)C)c2ccccc2N2CCCCC2)ccc1C(=O)O
inactive: Potency (W2) | outcome (CRL-7250) | outcome (HEK293) | outcome (HaCat [1]) | max response (NIH3T3) 4.08% | outcome (HACAT [2]) | outcome (HEK293T) | Potency (MCC-13) | Potency (MCC-26)

CC[C@]1(O)C[C@H]2CN(CCc3c([nH]c4ccccc34)[C@@](C(=O)OC)(c3cc4c(cc3OC)N(C=O)[C@H]3[C@@](O)(C(=O)OC)[C@H](OC(C)=O)[C@]5(CC)C=CCN6CC[C@]43[C@@H]65)C2)C1
inactive: outcome (HaCat [1]) | outcome (HACAT [2])
active: Potency (W2) 0.338 µM | Potency (CRL-7250) 29.6 nM and 211 nM | Potency (HEK293) 14.8 nM and 150 nM | Potency (KB-3-1) 1.7 nM and 1.84 µM | Potency (MCC-13) 209 nM and 376 nM | Potency (MCC-26) 46.9 nM

Nc1cc(C(Cl)=C(Cl)Cl)c(S(N)(=O)=O)cc1S(N)(=O)=O
inactive: Potency (W2) | max response (CRL-7250) -8.91% | outcome (HEK293) | max response (HaCat [1]) 2.98% and -14% | max response (KB-3-1) -2.94% and -17.4% | max response (NIH3T3) 4.72% and -5.94% | outcome (HEK293T) | Potency (MCC-13) | Potency (MCC-26)

COC(=O)C1=C(C)NC(C)=C(C(=O)OC(C)C)C1c1cccc2nonc12 (centres undefined)
inactive: max response (CRL-7250) -24.3% | max response (HEK293) -10.7% | max response (HaCat [1]) -5.13% and 3.88% | max response (KB-3-1) 5.12% and -6.21% | max response (NIH3T3) 1.63% | Potency (MCC-13) | Potency (MCC-26)

CCCOc1ccc2nc(NC(=O)OC)[nH]c2c1
inactive: Potency (W2) | outcome (HaCat [1]) | outcome (HACAT [2])
active: Potency (CRL-7250) 668 nM and 132 nM | Potency (HEK293) 150 nM | Potency (MCC-13) 188 nM

CC(C)c1nc(CN(C)C(=O)N[C@H](C(=O)N[C@@H](Cc2ccccc2)C[C@H](O)[C@H](Cc2ccccc2)NC(=O)OCc2cncs2)C(C)C)cs1
inactive: max response (CRL-7250) -16.9% and 0.649% and -2.4% | max response (HaCat [1]) -41.4% and 3.85% | outcome (HaCat [1]) | max response (NIH3T3) -19.1% and 3.76% | outcome (NIH3T3) | outcome (HACAT [2]) | Potency (MCC-13) | Potency (MCC-26)

Cc1cc(O)c2c(c1)C(=O)c1cc(O)cc(O)c1C2=O
inactive: outcome (CRL-7250) | max response (HaCat [1]) -5.49% | max response (KB-3-1) -3.32% | max response (NIH3T3) 0.664% | Potency (MCC-13)

CC(=O)O[C@H]1C(=O)[C@@]2(C)C([C@H](OC(=O)c3ccccc3)[C@]3(O)C[C@H](OC(=O)[C@H](O)[C@@H](NC(=O)c4ccccc4)c4ccccc4)C(C)=C1C3(C)C)[C@]1(OC(C)=O)CO[C@@H]1C[C@@H]2O (some centres undefined)
active: Potency (HEK293) 5.7 nM | Potency (KB-3-1) 1 nM and 7.2 nM | Potency (NIH3T3) 5.9 nM and 36 nM
inactive: max response (HEK293) -90.8%

From PubChem BioAssay (NCATS)
